Rows were chosen to be rich in hits. Some 12% of all compounds tested hit in one or more screens of this group.
G9a inh: qHTS Assay for Inhibitors of Histone Lysine Methyltransferase G9a. hit rate 8.8% among 350,000. Potency, µM (titrated, usually from 102 µM), most hits filed as inhibitors. Histone-lysine N-methyltransferase EHMT2 (Homo sapiens), Q96KQ7. G9a H3K9 monomethylation, AlphaScreen, 2 h; also: nearly all actives have a fitted effect of over 75% in size
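G9a (20 nM) preincubated 15 min RT with compounds, then 500 nM biotinylated H3K9 peptide and 20 uM SAM added; 2 h RT reaction. Monomethyl-H3K9 product detected by AlphaScreen with anti-H3K9me1 antibody, streptavidin donor and anti-rabbit IgG acceptor beads.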
HP1b chromo inh: HTS for Inhibitors of HP1-beta Chromodomain Interactions with Methylated Histone Tails | hit rate 0.56% among 390,000 | Chromobox protein homolog 1 (Homo sapiens), P83916 | AID 540317, 2011 | AlphaScreen HP1-beta / biotin-H3K9me3 peptide binding | Potency, µM (doses to about 114 µM), usual class: inhibitors; also: nearly all actives have a fitted effect of over 70% in size
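Compound inhibition of the preformed complex between 50 nM HP1-beta and 50 nM biotinylated H3K9me3 peptide was read by AlphaScreen. Buffer was PBS pH 7.4 with 0.01% Tween-20. Incubations ran 30 min at room temperature, with 10 ug/mL donor/acceptor beads.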
JMJD2A Tudor: qHTS Assay for Inhibitors of JMJD2A-Tudor Domain. Lysine-specific demethylase 4A (Homo sapiens), O75164. AlphaScreen JMJD2A-Tudor / H3K4me3 peptide binding. Potency, µM (top dose mostly 114 µM), actives largely listed as inhibitors. hit rate 4.4% among 390,000. AID 504339, 2011; also: nearly all actives have a fitted effect of over 50% in size
Target sequence (O75164 whole entry, looked up, the tested form may be a part): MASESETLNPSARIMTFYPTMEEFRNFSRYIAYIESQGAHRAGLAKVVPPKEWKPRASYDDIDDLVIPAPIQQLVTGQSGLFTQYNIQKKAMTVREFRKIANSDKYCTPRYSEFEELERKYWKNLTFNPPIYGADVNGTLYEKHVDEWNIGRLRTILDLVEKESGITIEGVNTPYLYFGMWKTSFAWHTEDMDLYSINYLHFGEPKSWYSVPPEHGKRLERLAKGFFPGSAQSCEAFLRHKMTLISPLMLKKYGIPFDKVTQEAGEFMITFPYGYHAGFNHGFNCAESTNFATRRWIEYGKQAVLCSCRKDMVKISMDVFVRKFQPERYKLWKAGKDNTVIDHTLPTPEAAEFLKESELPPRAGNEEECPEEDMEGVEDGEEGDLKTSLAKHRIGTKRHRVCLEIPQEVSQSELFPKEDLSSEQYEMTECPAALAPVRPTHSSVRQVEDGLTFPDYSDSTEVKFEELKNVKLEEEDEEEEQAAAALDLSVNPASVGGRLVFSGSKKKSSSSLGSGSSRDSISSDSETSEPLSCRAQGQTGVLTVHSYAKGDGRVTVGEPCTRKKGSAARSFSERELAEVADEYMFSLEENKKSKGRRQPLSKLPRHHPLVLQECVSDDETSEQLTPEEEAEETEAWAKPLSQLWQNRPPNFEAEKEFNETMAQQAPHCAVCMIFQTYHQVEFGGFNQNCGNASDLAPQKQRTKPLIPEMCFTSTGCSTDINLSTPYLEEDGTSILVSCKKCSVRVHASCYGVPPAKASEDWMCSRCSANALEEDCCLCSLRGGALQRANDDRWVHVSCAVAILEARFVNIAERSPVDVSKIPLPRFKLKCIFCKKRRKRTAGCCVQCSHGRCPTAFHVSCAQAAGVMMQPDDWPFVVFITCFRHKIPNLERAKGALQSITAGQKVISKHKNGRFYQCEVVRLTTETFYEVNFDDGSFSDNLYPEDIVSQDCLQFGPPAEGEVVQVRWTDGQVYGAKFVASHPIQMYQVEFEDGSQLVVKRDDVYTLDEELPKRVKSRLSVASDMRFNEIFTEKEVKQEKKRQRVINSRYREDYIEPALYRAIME
BAZ2B block: qHTS Assay for Inhibitors of BAZ2B; Bromodomain adjacent to zinc finger domain protein 2B (Homo sapiens), Q9UIF8; AlphaScreen BAZ2B-H3K14Ac peptide displacement; Potency, µM (series often up to 114 µM), actives largely listed as inhibitors; hit rate 4.4% among 360,000; AID 504333, 2011; also: nearly all actives have a fitted effect of over 60% in size
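AlphaScreen displacement: compounds (up to 110uM) incubated 30 min at room temperature with a preformed 50 nM BAZ2B/50 nM biotinylated H3K14Ac peptide complex in PBS pH 7.4 with Tween-20. Donor and acceptor beads at 10 ug/mL final added, 20 min light-protected before reading.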
Sfp inh: qHTS Assay for Inhibitors of Bacillus subtilis Sfp phosphopantetheinyl transferase (PPTase); 4'-phosphopantetheinyl transferase ffp (Bacillus subtilis), Q9F4F7; Biochemical Sfp PPTase activity, qHTS; Potency, µM, actives largely listed as inhibitors; hit rate 3.5% among 310,000;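 also: the enzyme is Sfp with the accession as filed and its product quenches rhodamine fluorescence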
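Fluorescence-quenching assay with 15 nM Sfp, 5 uM rhodamine-CoA and 12.5 uM BHQ-2-labelled ybbR peptide in pH 7.6 Hepes/MgCl2 buffer. Enzyme was pre-incubated with compound for 15 min at room temperature. Rate was taken from the 30-min fluorescence change (525/598 nm).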
Large screens that a line does not name were inactive. Calls follow the shape of the dose curve; as a rule, active = well fitted curve in the direction sought with a large enough effect; inconclusive = small, poorly fitted or top-dose-only effect, or another doubt; inactive = no such curve, though single readings can be large; an effect the other way counts as inactive or inconclusive.

O=C(CCCn1cncn1)N1CCCC(N2CCN(c3ccccc3F)CC2)C1 (centres undefined)	none
CC12CCC(C(=O)NNc3ccccc3)(OC1=O)C2(C)C (centres undefined)	G9a inh 56.2µM
CCOc1ccc(N2CC(C(=O)Nc3ccc(S(=O)(=O)N4CCCC4)cc3)CC2=O)cc1 (centres undefined)	G9a inh 35µM
Cc1cc(OCC(=O)NCCO)ccc1Cl	none
O=C(c1ccco1)N1CCN=C1SCc1ccc(F)cc1	none
Cc1ccc(S(=O)(=O)N/N=C/c2cc([N+](=O)[O-])ccc2O)cc1[N+](=O)[O-]	G9a inh 50µM, JMJD2A Tudor inconclusive, BAZ2B block inconclusive, Sfp inh inconclusive
O=C(NCc1cccc(F)c1)c1ccc(N2C(=O)Cn3c(cc4sccc43)C2=O)cc1	JMJD2A Tudor 79µM
COc1ccc(OCC(=O)Nc2ccc(Cl)cc2)cc1	none (no result: G9a inh)
CCOc1ccc(C2CC(=O)NC2=O)cc1 (centres undefined)	none
CCC(=O)Nc1sc(Cc2ccccc2)c(C)c1C(N)=O	JMJD2A Tudor inconclusive, BAZ2B block inconclusive, Sfp inh inconclusive (no result: G9a inh)
O=C(N/N=C/c1ccco1)C(O)c1ccccc1 (centres undefined)	none
CCCN1C(=O)C2(SC(NC(C)=O)=NN2C(C)=O)c2cc(C)cc(C)c21 (centres undefined)	none
O=C1C2C3C=CC(CC3)C2C(=O)N1/N=C/c1ccc(O)c(O)c1 (centres undefined)	G9a inh inconclusive, HP1b chromo inh inconclusive, BAZ2B block inconclusive
O=Cc1ccc2ccc3cccnc3c2n1	G9a inh inconclusive, JMJD2A Tudor 63µM, BAZ2B block inconclusive
CN(NC(=O)COc1ccccc1)C1=NS(=O)(=O)c2ccccc21	none (no result: G9a inh)
CSc1ccccc1OCc1cc(C(=O)N(C)Cc2ccc(C)o2)no1	G9a inh 50µM, Sfp inh 20µM
Cc1ccc(C(=O)NC(=S)NNC(=O)CCN2CCOCC2)cc1	G9a inh 8.9µM, BAZ2B block 56µM
O=[N+]([O-])c1ccc(/C=N/n2c(COc3ccccc3)n[nH]c2=S)cc1	G9a inh inconclusive, JMJD2A Tudor 79.4µM, BAZ2B block inconclusive
Cn1c(-c2ccccc2)c(C(=O)CC#N)c2ccccc21	none
COc1ccc(Cn2ccc3nc(C)c(C(=O)NCc4ccc(F)cc4)cc3c2=O)cc1	none (no result: Sfp inh)
Cc1cc(/C=C2\SC(=O)N(C)C2=O)c(C)n1-c1ccc(S(N)(=O)=O)cc1	G9a inh 45µM
S=c1[nH]c2cnc(Cl)nc2[nH]1	JMJD2A Tudor 39.8µM (no result: G9a inh, BAZ2B block, Sfp inh)
COc1cccc(OC)c1C(=O)NC(=S)Nc1ccc2c(c1)C(=O)N(C)C2=O	G9a inh inconclusive
CCOC(=O)c1c(NC(=O)c2cc(-c3ccccc3)on2)sc2c1CCCC2	none (no result: Sfp inh)
COc1cc(/C=N/NC(=O)c2ccc([N+](=O)[O-])cc2Cl)cc(Br)c1O	G9a inh 44.7µM
CCn1c(=S)[nH]c2c(=O)n(C)c(=O)n(C)c21	HP1b chromo inh inconclusive, JMJD2A Tudor 5.01µM (no result: G9a inh, BAZ2B block, Sfp inh)
CCN1CCN(c2ccc(S(=O)(=O)N3CCOCC3)cc2NC(=O)/C=C/c2ccc(OC)cc2OC)CC1	G9a inh 40µM (no result: Sfp inh)
COc1ccc(Cl)cc1NC(=S)NCCc1ccc(F)cc1	none
CCC(CO)NCc1ccc(OC2CCCC2)cc1 (centres undefined)	none
Cn1nnnc1SCC(=O)c1ccco1	G9a inh inconclusive, Sfp inh inconclusive
Cc1ccc(C(=O)Nc2ccc(C(=O)N/N=C/c3c[nH]c4ccccc34)cc2)cc1	none
COc1cc(C2Nc3ccccc3-c3nnc(SCc4ccc(C)cc4)nc3O2)cc(OC)c1O (centres undefined)	G9a inh 7.08µM, JMJD2A Tudor inconclusive, BAZ2B block inconclusive (no result: Sfp inh)
C=CCC1NCCc2c(Br)cccc21 (centres undefined)	G9a inh 22.4µM
CN(C)S(=O)(=O)c1cccc(NC(=S)N/N=C/C(c2ccccc2)c2ccccc2)c1	G9a inh 25µM, JMJD2A Tudor inconclusive, Sfp inh inconclusive
